Data reported in PubChem BioAssay (EPA / NIEHS).
Records with an inconclusive call do not appear. Active and inactive are the calls of the source. Rule for the calls, unless noted: active = hit-call score of the fitted dose curve at least 0.9, where 1 is the maximum; inconclusive = response in the unintended direction; inactive = score below 0.9.

Assays:
[1] = read-out: Transforming Growth Factor (TGFA), TGFA (gene 7039); experiment: LTEA_HepaRG_TGFA: Life Technologies and Expression Analysis (LTEA) Assay for Transforming Growth Factor (TGFA) using HepaRG (AID 2283532; active = hit-call score of the fitted dose curve at least 0.9, where 1 is the maximum; inactive = score below 0.9); settings: mRNA level, 48 h; actives raise or lower the signal
Procedure, shortened: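 TGFA transcript quantified by qRT-PCR (Fluidigm arrays) against three housekeeping genes, after 48 hours chemical treatment of HepaRG cells. Top concentration 100 uM with half-log dilutions, 8 points, duplicates, 0.5% DMSO.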

[2] = read-out: Transforming Growth Factor (TGFB1), TGFB1 (gene 7040); experiment: LTEA_HepaRG_TGFB1: Life Technologies and Expression Analysis (LTEA) Assay for Transforming Growth Factor (TGFB1) Transporter using HepaRG (AID 2283533; active = hit-call score of the fitted dose curve at least 0.9, where 1 is the maximum; inactive = score below 0.9); settings: mRNA level, 48 h; actives raise or lower the signal
Procedure, shortened: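 HepaRG, 48 h post-plating, switched to serum-free induction medium; chemicals 100 uM top, half-log, 8 pts, 0.5% DMSO, dup; 48 h exposure; RNA → Fluidigm TaqMan qRT-PCR; norm ACTB/GAPDH/POLR2A; bidirectional fit vs DMSO.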

TIMP1, TIMP1 (gene 7076) = experiment: LTEA_HepaRG_TIMP1: Life Technologies and Expression Analysis (LTEA) Assay for TIMP1 using HepaRG (AID 2283534; active = hit-call score of the fitted dose curve at least 0.9, where 1 is the maximum; inactive = score below 0.9;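 note: TaqMan qRT-PCR signal normalized to ACTB GAPDH and POLR2A housekeeping genes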); settings: mRNA level, 48 h; actives raise or lower the signal
Procedure, shortened: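 Readout is TIMP1 mRNA level measured by qRT-PCR and normalized to three housekeeping genes. Human HepaRG cells were treated for 48 h in duplicate at eight concentrations up to 100 uM (0.5% DMSO); gain or loss fitted against DMSO.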

[3] = read-out: Tumor necrosis factor receptor 1 (TNFRSF1A), TNFRSF1A (gene 7132); experiment: LTEA_HepaRG_TNFRSF1A: Life Technologies and Expression Analysis (LTEA) Assay for Tumor necrosis factor receptor 1 (TNFRSF1A) using HepaRG (AID 2283535; active = hit-call score of the fitted dose curve at least 0.9, where 1 is the maximum; inactive = score below 0.9); settings: mRNA level, 48 h; actives raise or lower the signal
Procedure, shortened: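 Read-out is TNFRSF1A transcript level by TaqMan qRT-PCR, normalized to three housekeeping genes, scored as gain or loss of signal versus 0.5% DMSO. Human HepaRG cells received test chemicals for 48 h at up to 100 uM (half-log series).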

[4] = read-out: Thyroid Hormone Responsive (THRSP), THRSP (gene 7069); experiment: LTEA_HepaRG_THRSP: Life Technologies and Expression Analysis (LTEA) Assay for Thyroid Hormone Responsive (THRSP) using HepaRG (AID 2283536; active = hit-call score of the fitted dose curve at least 0.9, where 1 is the maximum; inactive = score below 0.9); settings: mRNA level, 48 h; actives raise or lower the signal
Procedure, shortened: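 THRSP transcript quantified by Fluidigm qRT-PCR against three housekeeping genes after 48 h chemical exposure of HepaRG cells in serum-free induction medium; eight-point half-log series, top 100 uM, 0.5% DMSO vehicle, duplicate wells.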

[5] = read-out: Cellular tumor antigen p53 (Homo sapiens) (UniProt P04637); experiment: LTEA_HepaRG_TP53: Life Technologies and Expression Analysis (LTEA) Assay for Tumor Protein P53 (TP53) using HepaRG (AID 2283537; active = hit-call score of the fitted dose curve at least 0.9, where 1 is the maximum; inactive = score below 0.9); settings: mRNA level, 48 h; actives raise or lower the signal
Procedure, shortened: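 Differentiated HepaRG cells in serum-free induction medium exposed 48 h in duplicate to 8 half-log concentrations, top 100 uM, 0.5% DMSO. TP53 mRNA by TaqMan qRT-PCR (Fluidigm), normalized to ACTB, GAPDH, POLR2A; fitted bidirectionally versus DMSO.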

[6] = read-out: UDP glucuronosyltransferase (UGT1A1), UGT1A1 (gene 54658); experiment: LTEA_HepaRG_UGT1A1: Life Technologies and Expression Analysis (LTEA) Assay for UDP glucuronosyltransferase (UGT1A1) using HepaRG (AID 2283538; active = hit-call score of the fitted dose curve at least 0.9, where 1 is the maximum; inactive = score below 0.9); settings: mRNA level, 48 h; actives raise or lower the signal
Procedure, shortened: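 UGT1A1 transcript level, measured by qRT-PCR with three housekeeping genes for normalization, after 48 h treatment of human HepaRG cells (0.5% DMSO, duplicates, up to 100 uM, half-log steps, 8 points). Curves fit both directions against DMSO baseline.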

[7] = read-out: UDP glucuronosyltransferase (UGT1A6), UGT1A6 (gene 54578); experiment: LTEA_HepaRG_UGT1A6: Life Technologies and Expression Analysis (LTEA) Assay for UDP glucuronosyltransferase (UGT1A6) using HepaRG (AID 2283539; active = hit-call score of the fitted dose curve at least 0.9, where 1 is the maximum; inactive = score below 0.9); settings: mRNA level, 48 h; actives raise or lower the signal
Procedure, shortened: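 HepaRG, 48 h post-plating switch to serum-free induction medium; chemical 48 h, 100 uM top, half-log x8, duplicate, 0.5% DMSO. Phenobarbital 1mM induction control. UGT1A6 mRNA by TaqMan qRT-PCR; gain/loss fit vs DMSO.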

[8] = read-out: X-box binding protein 1 (XBP1), XBP1 (gene 7494); experiment: LTEA_HepaRG_XBP1: Life Technologies and Expression Analysis (LTEA) Assay for X-box binding protein 1 (XBP1) using HepaRG (AID 2283540; active = hit-call score of the fitted dose curve at least 0.9, where 1 is the maximum; inactive = score below 0.9); settings: mRNA level, 48 h; actives raise or lower the signal
Procedure, shortened: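 Transcript levels of XBP1, measured by qRT-PCR and normalised to three housekeeping genes, were fitted bidirectionally relative to 0.5% DMSO controls. Human HepaRG cells received eight-point half-log dilutions from 100 uM for 48 h.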

[9] = LTEA_HepaRG_LDH_cytotoxicity: Cytotoxicity Assessment in the Life Technologies and Expression Analysis (LTEA) Assay (AID 2283563)
Procedure, shortened: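 Cells were thawed and plated for 48 h. Medium was then replaced with serum-free induction medium. Chemicals (8 half-log points, maximum 100 uM, 0.5% DMSO) were added in duplicate for 48 h, after which spent medium was assayed for LDH.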

[10] = ATG_XTT_Cytotoxicity: Cytotoxicity Assessment in the Attagene TRANS-FACTORIAL HepG2 Assay (AID 2283584)
Procedure, shortened: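 Cells: human HepG2, transiently transfected with MRTU reporter constructs. Exposure 24 h. Readout: XTT, cell number. Baseline/neg ctrl DMSO; loss-of-signal scored.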

[11] = TOX21_p53_BLA_p2_viability: Viability Assessment in the Tox21 HCT-116 p53 Agonism Beta-lactamase Assay, Phase 2 (AID 2283591);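 note: compound exposure lasted 16 h at 37 °C; actives lower the ATP signal meaning cytotoxicity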
Procedure, shortened: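 Cytotoxicity readout: CellTiter-Glo ATP luminescence, 30 min at room temperature, after the beta-lactamase read. Cells were HCT116 exposed 16 h at 37C to compounds pin-transferred at 217-fold dilution from DMSO stocks.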

[12] = biological target: Cellular tumor antigen p53 (Homo sapiens) (UniProt P04637); experiment: TOX21_p53_BLA_p2_ratio: Tox21 HCT-116 p53 Agonism Beta-lactamase Assay, Ratio, Phase 2 (AID 2283592)
Procedure, shortened: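 Plated HCT116 p53-bla cells (4000/well) received compound after 5 h, then 16 h at 37C/5% CO2. CCF4-AM added, 2 h RT. Ratio of 460 to 530 nm emission taken as the p53 reporter signal.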

[13] = biological target: Cellular tumor antigen p53 (Homo sapiens) (UniProt P04637); experiment: TOX21_p53_BLA_p3_ratio: Tox21 HCT-116 p53 Agonism Beta-lactamase Assay, Ratio, Phase 3 (AID 2283596)
Procedure, shortened: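 Cells were seeded at 4000/well, rested 5 h at 37C, then dosed with DMSO compound solutions (217-fold dilution) for 16 h. CCF4-AM substrate was loaded for 2 h at room temperature, and the 460/530 nm emission ratio was fitted for gain of signal versus DMSO.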

[14] = biological target: Cellular tumor antigen p53 (Homo sapiens) (UniProt P04637); experiment: TOX21_p53_BLA_p5_ratio: Tox21 HCT-116 p53 Agonism Beta-lactamase Assay, Ratio, Phase 5 (AID 2283599)
Procedure, shortened: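 Beta-lactamase reporter ratio (blue 460 nm over green 530 nm, 405 nm excitation) after 2 h CCF4-AM loading, in HCT-116 cells exposed 16 h at 37 C to compounds pinned at 217-fold dilution. Increases relative to DMSO baseline scored.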

[15] = TOX21_p53_BLA_p5_viability: Viability Assessment in the Tox21 HCT-116 p53 Agonism Beta-lactamase Assay, Phase 5 (AID 2283600)
Procedure, shortened: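 Workflow: seed 4000 cells per well, wait 5 h, add compounds (DMSO, 217-fold dilution), incubate 16 h, load CCF4-AM 2 h, add CellTiter-Glo, read luminescence after 30 min.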

[16] = Tanguay_ZF_120hpf_MORT_legacy: (Legacy) Oregon State University Tanguay Lab 120 Hour Post-fertilization zebrafish Assay for Mortality (AID 2283633)
Procedure, shortened: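 5D WT zebrafish, chorion removed 4 hpf; 1 embryo/well from 6 hpf; static exposure to 120 hpf, 28C, dark, sealed. Final DMSO 0.64%. Readout: binary mortality, brightfield, 24 + 120 hpf; DMSO as negative control.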

[17] = TOX21_p53_BLA_p4_viability: Viability Assessment in the Tox21 HCT-116 p53 Agonism Beta-lactamase Assay, Phase 4 (AID 2283597);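 note: hits lower the luminescence signal meaning cytotoxicity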
Procedure, shortened: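 Readout: ATP luminescence (CellTiter-Glo), measured 30 min after reagent addition at RT. The reagent followed a 2 h CCF4-AM incubation, and the cells had been exposed to compound for 16 h at 37C.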

[18] = biological target: Cellular tumor antigen p53 (Homo sapiens) (UniProt P04637); experiment: TOX21_p53_BLA_p4_ratio: Tox21 HCT-116 p53 Agonism Beta-lactamase Assay, Ratio, Phase 4 (AID 2283601)
Procedure, shortened: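 Signal is the blue/green (460nm/530nm) ratio of cleaved versus uncleaved CCF4-AM substrate, read after 2 h substrate loading. Cells were HCT116 carrying the p53-responsive beta-lactamase reporter, dosed 16 h at 37C, 5% CO2; CellTiter-Glo measured in parallel.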

Measured: AC50

Cellular tumor antigen p53 (Homo sapiens), sequence (P04637 whole entry, looked up): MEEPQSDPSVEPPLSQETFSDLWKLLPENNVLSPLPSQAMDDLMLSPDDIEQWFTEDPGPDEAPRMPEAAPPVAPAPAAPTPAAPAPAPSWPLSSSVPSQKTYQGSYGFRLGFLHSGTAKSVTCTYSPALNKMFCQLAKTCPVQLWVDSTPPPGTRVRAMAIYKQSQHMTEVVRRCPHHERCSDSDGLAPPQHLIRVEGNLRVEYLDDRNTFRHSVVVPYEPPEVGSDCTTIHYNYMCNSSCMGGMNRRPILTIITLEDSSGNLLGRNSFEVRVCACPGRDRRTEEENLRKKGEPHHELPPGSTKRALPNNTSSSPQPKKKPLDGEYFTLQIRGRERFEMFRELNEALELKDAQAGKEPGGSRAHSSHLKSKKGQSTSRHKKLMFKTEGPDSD

Oc1ccc2ccccc2c1
inactive: [1] | [2] | TIMP1, TIMP1 (gene 7076) | [3] | [4] | [5] | [6] | [7] | [8] | [9] | [10] | [11] | [12] | [13] | [14] | [15] | [16]

CC[C@H](NC(=O)c1cc(F)ccc1NS(=O)(=O)c1cccc2cccnc12)c1ccccc1
active: [6] 11.1 µM | [7] 47.8 µM | [18] 67.2 µM
inactive: [1] | [2] | TIMP1, TIMP1 (gene 7076) | [3] | [4] | [5] | [8] | [9] | [11] | [12] | [13] | [17] | [14] | [16]
